Experimental data from PubChem BioAssay (NCATS).
Records with an inconclusive call do not appear. A call without a number means that no potency is given here. A number with no mark means an inactive call. Calls of active or inactive are those of the source. Calls follow the shape of the dose curve; as a rule, active = well fitted inhibition curve with a large enough effect; inconclusive = small, poorly fitted or top-dose-only effect; inactive = no such curve, though single readings can be large or run the other way. Where a SMILES comes first, the peptide text is derived from it. [ ]: non-standard residue; d: D form. dPhe(4-Cl) = N[C@H](Cc1ccc(Cl)cc1)C(=O)O; d2Nal = N[C@H](Cc1ccc2ccccc2c1)C(=O)O; dCit = NC(=O)NCCC[C@@H](N)C(=O)O; d3Pal = N[C@H](Cc1cccnc1)C(=O)O

Tested on: Zika virus NS2B-NS3 protease (unlinked complex)
Assay: Primary screen GU Rhodamine qHTS for Zika virus inhibitors: Unlinked NS2B-NS3 protease assay (AID 1347159); also: nearly all actives have a fitted effect of over 60% in size
Conditions: Recombinant ZIKV NS2B-NS3 protease, Rhodamine110 substrate fluorescence; series mostly up to 107 µM
How it was run: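 Buffer 10 mM Tris-HCl pH 8.0, 0.01% Tween 20. Unlinked protease 25 nM; compound preincubation 15 min, RT, protected from light. Substrate Rhod110, 1.5 microM; ~15% conversion in 15 min.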

SMILES	Potency	activity change, negative = inhibition
C=C[C@H]1[C@H](O[C@@H]2O[C@H](CO)[C@@H](O)[C@H](O)[C@H]2O)OC=C(C(=O)OC)[C@H]1C/C=C(/C=O)[C@@H]1C(C(=O)OC)=CO[C@@H](O[C@@H]2O[C@H](CO)[C@@H](O)[C@H](O)[C@H]2O)[C@@H]1C=C	inactive	
OCCc1ccc(O[C@@H]2O[C@H](CO)[C@@H](O)[C@H](O)[C@H]2O)cc1	inactive	
CC1(C)CC[C@]2(C(=O)OC3OC(CO)C(O)C(O)C3O)CC[C@]3(C)C(=CCC4[C@@]5(C)CC[C@H](OC6OC(C(=O)O)C(O)C(OC7OC(CO)C(O)C(O)C7O)C6O)C(C)(C)C5CC[C@]43C)C2C1 (some centres not stated)	inactive	
CC[C@H](CO)Nc1nc(NCc2ccc(-c3ccccn3)cc2)c2ncn(C(C)C)c2n1	inactive	
C[C@H](N)C(=O)N[C@@H](Cc1ccc(O)cc1)C(=O)N1CCC[C@H]1C(=O)NCC(=O)N[C@@H](CCCCN)C(=O)N[C@@H](Cc1ccccc1)C(N)=O		124% [at 19.1 µM]
CC(C)(C)OC(=O)N1CCC(OCc2nc(-c3ccncc3)no2)CC1	inactive	
COC(=O)/C=C/C12COC(C)(C)C1C(O)C(OC(C)=O)C1(C)C2CCC2(C)C(c3ccoc3)OC(=O)C3OC321 (configuration not stated)	inactive	

Tested on: Zika virus NS2B-NS3 protease (linked construct)
Assay: Primary screen NINDS Rhodamine qHTS for Zika virus inhibitors (AID 1347160); also: nearly all actives have a fitted effect of over 55% in size
Conditions: purified NS2B-NS3 protease, Rhodamine110 substrate fluorescence; series mostly up to 57.1 µM
How it was run: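 Aprotinin served as in-plate control. Conditions: 25 nM linked NS2B-NS3, pH 8.0 Tris buffer, titrated compounds, 15 min preincubation and 15 min reaction with 1.5 microM Rhod110 substrate at room temperature.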

SMILES	Potency	activity change, negative = inhibition
COc1ccc(C2COc3cc(O)ccc3C2)c(O)c1 (configuration not stated)	inactive	
COc1c/c(=C2\C=c3ccccc3=N2)[nH]/c1=C\c1[nH]c(C)cc1C	inactive	
C=C[C@H]1C(O[C@@H]2O[C@H](CO)[C@@H](O)[C@H](O)[C@H]2O)OC=C2C(=O)N3CCc4c([nH]c5ccccc45)[C@H]3C[C@H]21 (some centres not stated)	inactive	
CC(=O)N[C@H](Cc1ccc2ccccc2c1)C(=O)N[C@H](Cc1ccc(Cl)cc1)C(=O)N[C@H](Cc1cccnc1)C(=O)N[C@@H](CO)C(=O)N[C@@H](Cc1ccc(O)cc1)C(=O)N[C@H](CCCNC(N)=O)C(=O)N[C@@H](CC(C)C)C(=O)N[C@@H](CCCN=C(N)N)C(=O)N1CCC[C@H]1C(=O)N[C@H](C)C(N)=O (Ac-[d2Nal][dPhe(4-Cl)][d3Pal]SY[dCit]LRP[dA]-NH2)	inactive	
C[C@H]1Oc2cc(cnc2N)-c2c(nn(C)c2C#N)CN(C)C(=O)c2ccc(F)cc21	inactive	
O=C(CN1C(=O)C2(CCCC2)NCC1c1cc(F)cc(F)c1)Nc1ccc2c(c1)CC1(C2)C(=O)Nc2ncccc21 (configuration not stated)	inactive	
COc1nc2sc(C(=O)NC3CC3)c(N)c2c(C)c1Cl	inactive	
CC1=C2C[C@H]3O[C@@]3(C)CCC3O[C@@]3(C)C[C@@]2(O)OC1=O (some centres not stated)	inactive	
C=C1[C@@H]2CC[C@@H]3[C@@](CCC4C(C(=O)O)(C(=O)O)C[C@@H](O[C@@H]5O[C@H](CO)[C@@H](O)[C@H](O)[C@H]5OC(=O)CC(C)C)C[C@]43C)(C2)[C@H]1O (some centres not stated)	inactive	
CCS(=O)(=O)N1CCN(c2ccc(Nc3ncc(C(N)=O)c(NC4CC4)n3)cc2)CC1	inactive	
COC(C(=O)N1Cc2[nH]nc(NC(=O)c3ccc(N4CCN(C)CC4)cc3)c2C1)c1ccccc1 (configuration not stated)	inactive	
Cn1c(=O)n(-c2ccc(C(C)(C)C#N)cc2)c2c3cc(C#Cc4cccnc4)ccc3ncc21	inactive	
C#CCN(Cc1cc2c(=O)n(C)c(CN3CCN(C)CC3)nc2cc1Cl)c1ccc(C(=O)NCc2cccnc2)cc1	inactive	
CN(C)c1nc(NC2CCC(NC(=O)c3ccc(F)c(F)c3)CC2)nc2ccccc12 (configuration not stated)	inactive	
C[C@]12C=C[C@@]3(CCC4[C@](C)(CO)CCC[C@@]4(C)C3CC1)C2 (some centres not stated)	inactive	
CN(c1ccccc1CNc1nc(Nc2ccc3c(c2)CC(=O)N3)ncc1C(F)(F)F)S(C)(=O)=O	inactive	
CCC1C(=O)OC23C=C[C@@H]4C(C(=O)O)=CO[C@H](O[C@@H]12)[C@@H]43 (some centres not stated)	inactive	
C=CC(=O)Nc1cc(Nc2nccc(-c3c[nH]c4ccccc34)n2)c(OC)cc1N(C)CCN(C)C	inactive	
NC(=O)c1cccc(-c2cc(OC(=O)NC3CCCCC3)ccc2O)c1	inactive	
CC(Oc1ccc2[nH]nc(/C=C/c3cnn(CCO)c3)c2c1)c1c(Cl)cncc1Cl (configuration not stated)	inactive	

SMILES	Potency	activity change, negative = inhibition
COc1ccc(CCO[C@@H]2CCCC[C@H]2N2CC[C@@H](O)C2)cc1OC	inactive	
O=C(CC1C(=O)Nc2ccccc21)OC[C@H]1O[C@@H](OCCc2ccc(O)cc2)[C@H](O)[C@@H](O)[C@@H]1O (some centres not stated)	inactive	
O=C(NCc1ccc(S(=O)(=O)c2cc(F)cc(F)c2)cc1)c1ccc2nccn2c1	inactive	
CC(C)(C)c1ccc(S(=O)(=O)NCc2ccc(C(=O)Nc3cccnc3)cc2)cc1	inactive	
C=CC(C)(C)C12C=C(OC)C(=O)N3C(C(C)C)C(=O)NC31N(OC)c1ccccc12 (configuration not stated)	inactive	
CC1C(=O)OCC2=CCN3CCC(OC(=O)C(C)(O)C1(C)O)C23 (configuration not stated)	inactive	
NCc1c[nH]c(=S)n1[C@@H]1CCc2c(F)cc(F)cc2C1	inactive	
COc1cc2c(NC3CCN(CC4CCCCC4)CC3)nc(N3CCCN(C(C)C)CC3)nc2cc1OCCCN1CCCCC1	inactive	
CC(=O)N1CCN(Cc2ccc([C@H](C)Nc3nccc(N4C(=O)OC[C@@H]4C(C)C)n3)cc2)CC1	inactive	
CC(O)/C=C/C1(O)C(C)C(O[C@@H]2O[C@H](CO)[C@@H](O)[C@H](O)[C@H]2O)C(O)CC1(C)C (some centres not stated)	inactive	
COC(=O)C1=CO[C@@H](O[C@@H]2O[C@H](CO)[C@@H](O)[C@H](O)[C@H]2O)[C@H]2[C@@H]1C=C[C@@]21C=C([C@H](C)O)C(=O)O1	inactive	
C[C@H](C(=O)NC1CCCC1)N(C(=O)Cn1nnc(-c2ccc3c(c2)OCO3)n1)C1CCCCC1	inactive	
COc1ccc(CC2NCCc3c2[nH]c2ccc(C)cc32)cc1OC (configuration not stated)	inactive	
C=C[C@H]1[C@H](O[C@@H]2O[C@H](CO)[C@@H](O)[C@H](O)[C@H]2O)OC=C(C(=O)OC)[C@H]1C/C=C(/C=O)[C@@H]1C(C(=O)OC)=CO[C@@H](O[C@@H]2O[C@H](CO)[C@@H](O)[C@H](O)[C@H]2O)[C@@H]1C=C	inactive	
OCCc1ccc(O[C@@H]2O[C@H](CO)[C@@H](O)[C@H](O)[C@H]2O)cc1	inactive	
CC1(C)CC[C@]2(C(=O)OC3OC(CO)C(O)C(O)C3O)CC[C@]3(C)C(=CCC4[C@@]5(C)CC[C@H](OC6OC(C(=O)O)C(O)C(OC7OC(CO)C(O)C(O)C7O)C6O)C(C)(C)C5CC[C@]43C)C2C1 (some centres not stated)	inactive	
CC[C@H](CO)Nc1nc(NCc2ccc(-c3ccccn3)cc2)c2ncn(C(C)C)c2n1	inactive	
C[C@H](N)C(=O)N[C@@H](Cc1ccc(O)cc1)C(=O)N1CCC[C@H]1C(=O)NCC(=O)N[C@@H](CCCCN)C(=O)N[C@@H](Cc1ccccc1)C(N)=O		9.61% [at 10.7 µM]
CC(C)(C)OC(=O)N1CCC(OCc2nc(-c3ccncc3)no2)CC1	inactive	
COC(=O)/C=C/C12COC(C)(C)C1C(O)C(OC(C)=O)C1(C)C2CCC2(C)C(c3ccoc3)OC(=O)C3OC321 (configuration not stated)	inactive	
